# LmPK inh: qHTS Assay for Inhibitors of Leishmania Mexicana Pyruvate Kinase (LmPK); Q27686; Potency, µM (top dose mostly 57.5 µM), inactives show top-dose activity change, negative = inhibition, actives largely listed as inhibitors; purified LmPK, Kinase-Glo ATP luminescence, 1 h; 290,000 tested, 0.37% active; note: potency is the fitted concentration of half-maximal effect; % is set by controls: 0 for no effect and ±100 for the full control effect
# Target sequence (Q27686 whole entry, looked up): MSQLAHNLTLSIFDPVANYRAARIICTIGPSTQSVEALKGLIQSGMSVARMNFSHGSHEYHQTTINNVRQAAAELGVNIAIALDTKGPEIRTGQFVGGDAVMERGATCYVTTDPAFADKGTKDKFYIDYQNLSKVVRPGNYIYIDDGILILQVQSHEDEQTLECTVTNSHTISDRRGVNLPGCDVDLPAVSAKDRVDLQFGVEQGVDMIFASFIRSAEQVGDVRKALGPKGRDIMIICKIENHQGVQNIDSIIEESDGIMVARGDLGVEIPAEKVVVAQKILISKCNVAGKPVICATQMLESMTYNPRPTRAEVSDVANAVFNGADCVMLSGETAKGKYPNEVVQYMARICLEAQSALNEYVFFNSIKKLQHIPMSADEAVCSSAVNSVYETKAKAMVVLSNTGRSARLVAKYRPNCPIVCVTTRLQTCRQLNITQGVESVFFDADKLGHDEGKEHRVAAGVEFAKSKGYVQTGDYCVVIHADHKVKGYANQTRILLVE
#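 In 50 mM imidazole pH 7.2 with 7 mM MgCl2, LmPK (0.1 nM) turned over PEP (0.5 mM) and ADP (0.1 mM) for 1 h at room temperature. Luciferase read-out of ATP.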
# Pf growth 48h: Primary qHTS for delayed death inhibitors of the malarial parasite plastid, 48 hour incubation; Potency, µM (top dose mostly 28.7 µM), for the others: at the highest dose activity change, negative = inhibition, hits mostly inhibitors; 310,000 tested, 5.9% active; P. falciparum luciferase growth in erythrocytes, 48 h; AID 504832, 2011; note: potency is the fitted concentration of half-maximal effect; % is set by controls: 0 for no effect and ±100 for the full control effect
#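 In quantitative HTS format, infected erythrocytes bearing luciferase-reporter parasites were treated for a single generation at 37 C. Luminescence after adding detection reagent served as the growth measure.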
# Cycloheximide cs: Cycloheximide Counterscreen for Small Molecule Inhibitors of Shiga Toxin | max response, % | cell reporter, cycloheximide protein synthesis inhibition counterscreen | 300,000 tested, 12% active; in the data active = max response mostly above about 13%, no sharp cut-off; inactive = mostly below about 14%; note: read at 38.3 µM for the half of the compounds with a filed dose; 0% is about no effect
# Shiga toxin inh: A qHTS for Small Molecule Inhibitors of Shiga Toxin | Vero cells, Shiga toxin protein synthesis inhibition reporter | 290,000 tested, 9.2% active | inhibition, % at 38.7 µM; in the data active = inhibition mostly above about 28%, no sharp cut-off; inactive = mostly below about 43%; note: 0% is about no effect
# Pf growth 96h: Primary qHTS for delayed death inhibitors of the malarial parasite plastid, 96 hour incubation; P. falciparum luciferase reporter growth, 96 h; 320,000 tested, 6.9% active; Potency, µM (doses to about 28.7 µM), for inactives: at the highest dose activity change, negative = inhibition, most hits filed as inhibitors; note: potency is the fitted concentration of half-maximal effect; % is set by controls: 0 for no effect and ±100 for the full control effect
#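 Plates of compound plus infected erythrocytes (2% hematocrit, 0.05% parasitemia final) incubate 96 hours, 37 C, 5% CO2. Detection reagent added; reduced luminescence from the parasites' luciferase reporter flags inhibition.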
# Numbers without * were called inactive; i = inactive; u = inconclusive; x = not tested or not shown; [ ] = dose if it differs, or a comment. This is a sample that favours compounds with a hit; in the whole collection about 22% have one here. Unless noted, calls come from the whole dose curve; as a rule, active = well fitted inhibition curve with a large enough effect; inconclusive = small, poorly fitted or top-dose-only effect, or another doubt; inactive = no such curve, though single readings can be large or run the other way.
SMILES,LmPK inh,Pf growth 48h,Cycloheximide cs,Shiga toxin inh,Pf growth 96h
COc1ccc(C(=O)NC(=S)Nc2ccc(S(=O)(=O)Nc3cc(OC)nc(OC)n3)cc2)cc1,3.2%,-14.4%,-5.0,2.4,38.7%
CC(=O)NCCc1nc2cc(NC(=O)c3ccc(Cl)cc3)ccc2n1C,1.5%,207.6%,23.9*,64.3*,121.8%
CC1(C)CC(=O)c2c(O)cc(OCC(=O)N3CCN(c4ccc(F)cc4)CC3)cc2O1,1.2%,u,8.6,13.6,u
CCN1CCN(C(=O)C(C)Oc2ccc(S(=O)(=O)N3CCCC3)cc2C(N)=O)CC1 (stereo not given),x,-15.6%,x,x,u
CC(C)OCCCNC(=O)c1cccc2c1C(=O)c1ccc(Cl)cc1S2(=O)=O,x,-65.6%,x,x,12.1%
Cc1ccsc1C(=O)OCC(=O)N1CCc2ccccc2C1,3.2%,408.8%,45.2*,115.1*,479.6%
Nn1c(SCC(=O)Nc2ccc(F)c(F)c2)nnc1C1CCCCC1,0.5%,-28.1%,-1.1,7.9,11.7µM*
COc1ccccc1NC(=O)Nc1nnc(-c2ccco2)s1,-0.1%,-11.6%,-0.3,17.5,36.2%
CCOc1ccc(S(=O)(=O)N2CCCCC2)cc1NC(=O)Cc1ccsc1,x,10.4µM*,x,x,11.7µM*
CCOC(=O)N1CCN(C(=O)c2ccc(Oc3ccc([N+](=O)[O-])cc3)cc2)CC1,-0.4%,u,-1.9,4.0,43.9%[5.75 µM]
CCOCCc1nnc(NC(=O)C2CC(=O)N(CCc3ccc(F)cc3)C2)s1 (stereo not given),-0.6%,-5.6%,3.9,-0.8,-6.6%
O=C(/C=C/c1ccc(Cl)cc1Cl)OCC(=O)N1CCCC1,x,10.8%,x,x,24.9%
COc1cc(C(=O)OCC(=O)NCCN2C(=O)CSC2=O)ccc1OCc1c(C)noc1C,-8.1%,-25.7%,0.9,-17.3,-2.1%
O=C(Nc1ccc(Br)cc1)c1ccc(N2C(=O)C3CCCCC3C2=O)cc1 (stereo not given),3.3%,40.1%,4.9,12.3,u
CC(NC(=O)CNC(=O)OCc1ccccc1)C(=O)N1CC(O)CC1C(=O)OCc1ccccc1 (stereo not given),4.5%,6.6%,-3.8,14.9,u
NC1=NC(=O)/C(=C/c2cn(Cc3ccccc3)c3ccccc23)S1,3.8%,2.08µM*,23.8*,62.4*,u
CN(C)c1nc(C(N)=O)nc(N2CCOCC2)n1,0.3%,x,-6.5,-9.9,-24.3%
COc1ccc(C2c3c(ncn(CCN4CCOCC4)c3=N)Oc3ccc4ccccc4c32)cc1 (stereo not given),-9.0%,9.28µM*,-7.6,-20.7,x
CCCc1nc2nc(C)c(NS(=O)(=O)c3ccc(C4CCCCC4)cc3)c(=O)n2[nH]1,2.1%,3.1%,-5.0,-5.9,3.3%
COc1ccc(C2CC(=O)c3c(ccc4ccccc34)N2)cc1OC (stereo not given),5.4%,u,-6.5,-13.1,u
CCC(C(=O)NC1CCCC1)N(C(=O)Cn1nnc(-c2ccc(C)o2)n1)c1ccc(OC)cc1 (stereo not given),0.4%,u,-4.9,-4.7,27.2%
O=S(=O)(c1ccc2nc(Cl)c(Cl)nc2c1)N1CCN(S(=O)(=O)c2c(F)cccc2F)CC1,x,x,-3.0,1.6,x
Cc1onc(-c2ccccc2)c1-c1nnc(-c2ccccc2C(F)(F)F)o1,-5.0%,37.0%,4.4,-8.5,38.2%
CCCCC/C=C\C[C@@H](O)/C=C/C=C/C=C\[C@@H](O)CCCC(=O)O,x,x,7.0,i,x
Cc1ccc(C(=O)O)cc1NC(=O)C1CCCN1S(=O)(=O)c1cccc2nsnc12 (stereo not given),3.9%,x,-1.4,15.7,16.5µM*
SMILES,LmPK inh,Pf growth 48h,Cycloheximide cs,Shiga toxin inh,Pf growth 96h
CCOc1ccc(NCc2nnc(SCC(=O)Nc3cc(C)on3)n2-c2ccccc2OC)cc1,3.3%,u,-2.6,9.1,15.1%
Cc1cccc(-c2cc3nc(C)cc(NCCCn4ccnc4)n3n2)c1,6.5%,u,19.3,-12.7,x
O=C(CCc1ccc(S(=O)(=O)N2CCOCC2)cc1)OCc1nc2ccccc2s1,2.1%,59.2%,73.3*,108.6*,u
COc1ccc2c(C)c(Cl)c(=O)oc2c1,4.4%,0.0%,-1.9,1.6,-11.6%
N#Cc1ccc(C23CC4(C2)[C@H](CN(Cc2cccnc2)[C@@H]4c2ccccc2)C3c2ccccc2)cc1 (stereo not given in full),1.5%,4.15µM*,-3.4,7.4,3.7µM*
OCCCN1CCN(CCCOc2ccccc2-c2ccccc2)CC1,-1.2%,u,-5.1,-10.3,10.4µM*
Cc1cc(/C=N/NC(=O)c2ccncc2)c(C)n1-c1ccccc1,-3.3%,26.2%,26.1*,22.8*,u

# Source: PubChem BioAssay
